High-throughput results from PubChem BioAssay.
This is a sample that favours compounds with a hit; in the whole collection about 3.9% have one here.
Wnt bcat act: activators of Wnt/beta-catenin signaling; Wnt/beta-catenin reporter cell assay, activator, plate reader; activation, % at 9.35 µM; 300,000 tested, 1.2% active; AID 743398; in the data active means activation above about 30%, passing the limit was not always enough; inconclusive means no clear call, values can overlap the other calls;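 further: 0% = neutral control wells and 100% = positive control wells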
HSF1 inhib: HSF1 inhibition; 300,000 tested, 0.77% active; AID 2098; NIH3T3-HGL HSE-luciferase, MG132-induced, luminescence 8 h; hits give low values; activity change, negative = inhibition, % at 7.5 µM (by protocol);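 active means more than half of replicate wells show activity change below -50%, luminescence cut by over half; inconclusive means some wells, but at most half, below -50%; inactive means no replicate well below -50%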;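 further: luciferase reports HSF-1 transcriptional activity via heat shock element; 0% = median of DMSO wells and -100% = zero luminescence signal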
MITF TRPM1 HTS: increases MITF-driven TRPM1 promoter luciferase signal. SK-MEL-5 TRPM1-promoter luciferase, 24 h; % of positive control, neutral wells = 0. activation, % at 12.5 µM. 300,000 tested, 0.75% active. AID 588334;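 active means mean activation of at least 80% with every replicate also reaching 80%; inconclusive means mean reaches 80% but some replicate falls short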;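 further: 0% = neutral control wells and 100% = parthenolide positive control wells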
esBAF inh: blocks esBAF chromatin remodeling in mouse ES cells; reporter increase, % at 12.5 µM; AID 602393; Bmi1-luciferase knock-in reporter, 24 h; 100% = twice the neutral-well signal; 350,000 tested, 2% active; in the data active means activation above about 40%; inconclusive means no clear call, values can overlap the other calls;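 further: 0% = median of the plate's neutral control wells and 100% = double that signal; a rise in the Bmi1 reporter signal indicates esBAF inhibition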
HSF1 activator: increases HSF-1 driven luciferase reporter signal | NIH3T3-HGL HSF-1 luciferase reporter, MG132, 8 h; 100% = twice DMSO control signal | AID 504408 | 300,000 tested, 1.7% active | activation, % at 9 µM;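 active means mean replicate activation of at least 50% with a set share of replicates each reaching 50%; inconclusive means only one of those two conditions met; inactive means mean below 50% and too few replicates reaching it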;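 further: 0% = median of the neutral control wells and 100% = twice that signal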
Starred values were filed as active, the others as inactive; ? = inconclusive; / = not tested or not shown; ! = a repeat was not active.

SMILES	Wnt bcat act	HSF1 inhib	MITF TRPM1 HTS	esBAF inh	HSF1 activator
COc1cccc(NC=C2C(=O)OC(C)(C)OC2=O)c1	3	18	/	14	32
O=C(/C=C/Nc1ccccc1)c1ccccc1	/	45	7	5	88*
COc1cc(/C=C2\SC(=O)N(CCN)C2=O)ccc1OS(=O)(=O)c1cc(C)ccc1C	39*	11	0	/	4
COc1ccc(C(c2c(C)[nH]n(-c3ccccc3)c2=O)c2c(C)[nH]n(-c3ccccc3)c2=O)cc1OC	-4	26	-4	0	70*
O=C(CNc1ccc(Br)cc1)c1ccc(O)cc1	10	14	14	/	17
COc1cccc(N2CCN(S(=O)(=O)c3cc4c(cc3C)N(C)CCO4)CC2)c1	-6	34	/	4	55*
O=S(=O)(Nc1nc2ccccc2[nH]1)c1ccccc1	/	1	/	4	-1
Clc1ccc(OCc2cn3cccnc3n2)c2ncccc12	/	10	35	57*	29
O=C(NNc1cccc(Cl)n1)Nc1ccc(Cl)cc1	/	33	/	10	77*
CSc1nsc(SCC(=O)NCc2ccccc2)n1	4	-2	-18	-1	-4
O=C(COc1ccc(C(=O)c2ccccc2)cc1)NC1CCCCCC1	49*	-2	-8	/	-12
Cc1ccc2cc(CN(Cc3nnnn3Cc3ccco3)CC3CCCO3)c(=O)[nH]c2c1C (centres undefined)	-1	-12	12	15	2
CCC(=O)N(C)C[C@H]1Oc2ncc(C#C[C@@H](C)O)cc2C(=O)N([C@@H](C)CO)C[C@@H]1C	/	/	/	-1	/
C[C@@H]1CN([C@@H](C)CO)C(=O)Cc2cc(NC(=O)Nc3cccc4ccccc34)ccc2O[C@@H]1CN(C)C	/	/	/	5	/
Nc1ccc(-c2nc3ccc(N)cc3[nH]2)cc1	6	-4	-2	/	13
COc1ccc(CNC(=O)C[C@H]2CC[C@@H]3[C@@H](COc4ccc(NC(=O)C(C)C)cc4C(=O)N3C)O2)cc1	/	/	/	3	/
OCCn1c(-c2ccc(F)cc2)csc1=Nc1ccccc1	6	11	4	/	6
C[C@@H]1CN([C@@H](C)CO)C(=O)c2cc(NS(=O)(=O)c3cccs3)ccc2O[C@@H](C)CCCCO[C@@H]1CN(C)C(=O)Nc1ccc2c(c1)OCO2	/	/	/	4	/
C/C=C/c1ccc([C@H]2[C@H](CO)N(C(C)=O)[C@H]2CN(C)S(C)(=O)=O)cc1	/	/	/	10	/
CC(=O)/C=C1/C(=O)Nc2ccccc21	-1	165	-28	/	187*
O=C(CSc1nnc(C2CC2)n1C1CC1)c1ccc(F)c(F)c1	9	/	16	26	/
O=C(c1cc(-c2cccc(O)c2)on1)N1CCCC1	26	9	15	0	25
CCN(CC)S(=O)(=O)c1ccc(/C=C/C(=O)Nc2cccc(F)c2)cc1	-1	40	6	/	67*
COc1ccc(Cl)cc1C(=O)Nc1ccc(NC(C)=O)cc1	-2	-4	-1	/	-19
Cc1cc(C)n2cc(COc3ccc4ccccc4c3)nc2n1	14	25	8	/	67*
SMILES	Wnt bcat act	HSF1 inhib	MITF TRPM1 HTS	esBAF inh	HSF1 activator
CC(=O)Nc1nc(C)c(-c2csc(Nc3ccccn3)n2)s1	52*!	2	13	/	14
C[C@H]1CN([C@@H](C)CO)C(=O)c2cc(C#CC3(O)CCCC3)cnc2O[C@H]1CN(C)C(=O)C1CCC1	/	/	/	-4	/
COc1cc(NS(=O)(=O)c2ccc(NC(=S)NC(=O)/C=C/c3ccc(F)cc3)cc2)ncn1	41*	-3	-4	-1	2
Fc1ccccc1/C=N/Nc1nc2ccccc2o1	22	22	37	-8	38
Cc1ccc(NC(=O)ON=C2CCCC2)cc1	19	7	97*	/	0
CCCN1C[C@H](C)[C@H](OC)CN(C)C(=O)c2cc(NC(=O)Nc3cccc(OC)c3)ccc2OC[C@H]1C	/	/	/	-8	/
CN(C)c1ccc(N=Cc2nc(-c3ccccc3)oc2OC(=O)c2ccccc2)cc1	35*	17	12	/	19
O=C(CSc1nnc(-c2cnccn2)n1Cc1ccco1)Nc1ccc(Br)cc1	0	31	-11	-1	55*
COc1ccc(NC(=O)N[C@H]2CC[C@@H](CCNC(=O)Nc3cc(F)ccc3F)O[C@@H]2CO)cc1	/	/	/	4	/
C[C@@H]1CN([C@@H](C)CO)S(=O)(=O)c2ccc(C3=CCCCC3)cc2O[C@@H]1CN(C)C(=O)c1ccc(F)cc1	/	/	/	-1	/
CC(C)c1ccc(/C=N/NC(=O)C2CCCC2)cc1	27	27	140*	/	52*
CC(C)NC(=O)Nc1ccc2c(c1)CC(=O)N([C@@H](C)CO)C[C@H](C)[C@@H](CN(C)Cc1ccncc1)O2	/	/	/	2	/
CCCNC(=O)C[C@H]1CC[C@H]2[C@@H](COC[C@H](O)CN2C(=O)Nc2ccc3c(c2)OCO3)O1	/	/	/	14	/
COc1ccc2c(c1)oc(=O)c1ccccc12	10	7	/	41*	2
O=C(NCCSc1ccccc1)c1ccc(Br)cc1	-4	28	29	/	45
Nn1c(SCc2ccc([N+](=O)[O-])cc2)nc2ccccc2c1=O	2	20	22	1	55*
Cc1nc2ccccc2c(N)c1C(=O)/C=C/c1ccccc1	-2	42	/	0	64*
Nc1nc(N)nc(-c2ccc(Cl)c(Cl)c2)n1	38*	/	71	32	/
CCNC(=O)NC(=O)COC(=O)c1ccccc1SCC(=O)NC(=O)NCC	53*	13	22	/	29
COc1ccc(-c2csc(N(C)C(=O)c3cccs3)n2)cc1	38*	24	97*	?	43
COc1cccc(NC(=O)Nc2ccc3nc(C)c(C)nc3c2)c1	0	-1	26	13	12
CN1c2ccc(Br)cc2[C@H]2[C@H](CCN2C(=O)C2CCOCC2)[C@H]1CO	/	/	/	3	/
COc1ccccc1Oc1ccc2c(c1)C(=O)N(c1ccc(Br)c3cccnc13)C2=O	-1	-75*	/	8	-81
C=CCn1c(-c2ccc(OC)cc2)nc2nc3ccccc3nc21	4	-7	/	/	13
CC(=O)N1CC2(CC(c3ccccc3F)=NO2)CN1c1ccc(Cl)cc1 (centres undefined)	-2	/	/	55*	/
O=C(N[C@@H]1CC[C@@H](CCn2cc(-c3ccc(F)cc3)nn2)O[C@@H]1CO)c1cnccn1	/	/	/	-1	/
